The values below come from PubChem BioAssay AID652189 (Johns Hopkins Ion Channel Center, 2013).

The whole screen tested about 2,300 compounds, of which about 900 (39%) were called active.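 The calls were made as follows: active = mean duplicate percent inhibition, scaled so buffer wells are 0 and the reference blocker 100, over three buffer SD above buffer mean; inactive = the rest.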 These entries were drawn from the full list.

The target of this assay is Anoctamin-1 (Mus musculus) (UniProt Q8BHY3). Briefly: TMEM16A chloride channel inhibitors, confirmation, cell-based, re-confirmation (AID 652189). As to conditions: HEK293 TMEM16A/YFP-H148Q, iodide quench fluorescence, at 10 µM, ionomycin added to raise cell calcium; hits give high values.
Chain of Anoctamin-1 (Mus musculus) (Q8BHY3 whole entry, looked up): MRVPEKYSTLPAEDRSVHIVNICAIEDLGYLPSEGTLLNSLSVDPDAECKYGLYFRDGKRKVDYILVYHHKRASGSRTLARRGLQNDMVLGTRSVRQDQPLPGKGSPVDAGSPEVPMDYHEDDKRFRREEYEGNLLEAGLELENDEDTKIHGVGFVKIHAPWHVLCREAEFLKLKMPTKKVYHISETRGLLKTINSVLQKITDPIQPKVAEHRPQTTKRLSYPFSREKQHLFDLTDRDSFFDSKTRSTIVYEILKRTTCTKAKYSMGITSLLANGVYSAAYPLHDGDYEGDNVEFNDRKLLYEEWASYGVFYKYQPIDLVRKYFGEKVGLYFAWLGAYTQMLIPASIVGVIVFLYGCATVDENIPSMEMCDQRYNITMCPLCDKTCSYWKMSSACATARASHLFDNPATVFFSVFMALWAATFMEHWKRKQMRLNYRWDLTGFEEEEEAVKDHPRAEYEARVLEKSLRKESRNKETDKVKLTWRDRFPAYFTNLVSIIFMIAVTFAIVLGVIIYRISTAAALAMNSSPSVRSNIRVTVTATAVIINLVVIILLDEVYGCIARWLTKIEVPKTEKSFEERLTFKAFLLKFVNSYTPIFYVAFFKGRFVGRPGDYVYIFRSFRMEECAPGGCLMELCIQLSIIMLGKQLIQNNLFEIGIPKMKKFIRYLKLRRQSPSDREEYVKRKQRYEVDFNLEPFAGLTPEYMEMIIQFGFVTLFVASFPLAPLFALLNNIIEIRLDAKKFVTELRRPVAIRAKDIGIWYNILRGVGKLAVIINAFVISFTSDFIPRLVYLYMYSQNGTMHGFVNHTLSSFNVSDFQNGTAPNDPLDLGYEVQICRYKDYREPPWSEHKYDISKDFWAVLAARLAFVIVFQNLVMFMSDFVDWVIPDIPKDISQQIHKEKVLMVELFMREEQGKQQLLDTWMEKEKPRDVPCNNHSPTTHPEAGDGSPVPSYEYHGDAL
With `S=C(NCc1ccc(Cl)cc1)NC12CC3CC(CC(C3)C1)C2`, the inhibition is 46% (active).

With `S=C(NCC1CCCO1)N1CCN(c2ccc(Cl)c(Cl)c2)CC1` (stereo unspecified), the inhibition is 21% (active).

For `O=C1c2ccccc2C(Nc2ccc3c(c2)OCCO3)N1Cc1ccco1` (stereo unspecified), the inhibition result was “inactive”.

Take `CN(Cc1cccnc1)C(=O)c1cc(COc2ccc3ncccc3c2)on1`: the inhibition entry is “inactive”.

In the case of `Cc1ccc(C(=O)O)cc1-c1ccc(/C=C2\SC(=O)N(CC(=O)Nc3ccc4c(c3)OCO4)C2=O)o1`, the inhibition entry is “inactive”.

With `O=S1(=O)CCN(Cc2ccccc2Cl)CC1`, the inhibition result is “inactive”.

On to `Cc1ccc(-c2noc(CSc3nnnn3-c3ccccc3)n2)cc1`, for which the inhibition entry is “inactive”.

For `CC(NC(=O)c1ccco1)C(=O)Nc1nc(-c2ccccn2)cs1` (stereo unspecified), the inhibition entry was “inactive”.

Consider `Cc1cc(C)cc(NS(=O)(=O)c2ccc(Oc3ncc(C(F)(F)F)cc3Cl)cc2)c1`, for which the inhibition entry was “inactive”.

Regarding `O=C(Nc1nc(-c2ccc3c(c2)OCO3)cs1)c1ccncc1`, the inhibition entry was “inactive”.

For `CCCCCc1ccc(-c2ccc(C(=O)O)cc2)nc1`, the inhibition entry is “inactive”.

Take `Cn1c(CN2CCOCC2)nc2cc(NC(=O)c3ccc(Cl)cc3)ccc21`: the inhibition was 20% (active).

Consider `Cc1nc2c(C(=O)NCc3ccc4c(c3)OCO4)c[nH]n2c(=O)c1Cc1ccccc1F`, for which the inhibition is 18% (active).

Regarding `CC(C)(C)C(=O)/C(C#N)=C/c1ccc(O)cc1`, the inhibition was 23% (active).

As to `CC1=NN(c2cccc(Cl)c2)C(=O)C12CC(C)=C(C)CS2` (stereo unspecified), the inhibition entry is “inactive”.

Regarding `CCc1cc2c(N3CCN(c4nnc(CC)s4)CC3)ncnc2s1`, the inhibition is 40% (active).

For the molecule `N#Cc1nc(N)nc(N(c2ccccc2)c2ccccc2)n1`, the inhibition entry is “inactive”.

Turning to `Cc1ccccc1-n1nnnc1SCCCC(=O)c1ccc(F)cc1`, the inhibition result is “inactive”.

As to `CSc1cccc(NC(=S)N(C(C)C)C(C)c2ccccn2)c1` (stereo unspecified), the inhibition result was “inactive”.

Regarding `COc1ccc2[nH]cc(/C=C(/C#N)S(=O)(=O)c3ccccc3)c2c1`, the inhibition is 28% (active).

For `COc1cccc(CNS(=O)(=O)c2ccc3c(c2)CC(C)N3C(=O)C2CCC2)c1` (stereo unspecified), the inhibition is 19.5% (active).

In the case of `Cc1ccc(NC(=O)CN(C)CC(=O)Nc2cccc(F)c2)cc1[N+](=O)[O-]`, the inhibition was 24.5% (active).

For `CSc1nnc2c(n1)OC(c1ccsc1)N(C(C)=O)c1ccccc1-2` (stereo unspecified), the inhibition result was “inactive”.

Regarding `COC(=O)c1ccc(COC(=O)c2c(C)nn(Cc3ccccc3Cl)c2Cl)o1`, the inhibition is 16% (active).

For `S=C(NCc1cccs1)Nc1ccc(Cl)cc1`, the inhibition result is “inactive”.

On to `Cc1ccc(-c2csc(-c3c[nH]c4ccccc34)n2)cc1`, for which the inhibition entry was “inactive”.

Consider `Cc1ccc(N)cc1-n1c(C)ccc1C`, for which the inhibition entry is “inactive”.

Regarding `CCCc1cc(=S)n2c([nH]c3ccccc32)c1C#N`, the inhibition was 35.5% (active).

In the case of `Cc1ccc2c(c1)N(S(=O)(=O)c1cc(-c3cc(C)no3)ccc1C)CCO2`, the inhibition was 42.5% (active).

Consider `Cc1ccc(C)c(N2CCN(C(=O)CCCCn3c(=O)[nH]c4ccccc4c3=O)CC2)c1`, for which the inhibition entry was “inactive”.

In the case of `CCOC(=O)C1CCN(c2ncnc3c2oc2ccc(Br)cc23)CC1`, the inhibition was 28% (active).

Usually inhibition stands for how much of the control response was suppressed.
